For 55 molecules, Potency results are on record in PubChem BioAssay (NCATS).

Assay [1] in a line: qHTS of pediatric cancer cell lines to identify multiple opportunities for drug repurposing: Primary screen for control Hh wild type fibroblast cells (AID 1347106). Further: nearly all actives have a fitted effect of over 55% in size. Further: potency means the concentration at half of the fitted maximal effect. A digest of the protocol:
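Cells (500-1,000/well) in growth media were settled 5 h at 37 degrees C, then given compounds for 48 h. Viability was read as CellTiter-Glo luminescence. Primary runs used MIPE at 11 points (0.78 nM-46 µM) and NPC at 8 points (0.59 nM-46 µM); follow-ups used 11 points.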
For orientation: In qHTS, concentration-response curves come from the screen itself.

Assay [2] is described as follows: qHTS of pediatric cancer cell lines to identify multiple opportunities for drug repurposing: Primary screen for Rh30 cells (AID 1347107). Further: series mostly up to about 46 µM; nearly all actives have a fitted effect of over 75% in size. The method, boiled down: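 Cells (500-1,000/well) rested 5 h, then received compounds for 48 h; metabolically active cells were measured by CellTiter-Glo luminescence. Final concentrations spanned up to 46 µM (MIPE, 11-point) or 0.59 nM-46 µM (NPC, 8-point) in primary screens, 11-point in follow-ups.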

Assay [3] in a line: qHTS of pediatric cancer cell lines to identify multiple opportunities for drug repurposing: Primary screen for Rh41 cells (AID 1347108).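 Further: series mostly up to about 46 µM; luminescence drop marks cytotoxic hits; nearly all actives have a fitted effect of over 70% in size.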 The method, boiled down:
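Primary screen of approved and investigational compounds on cells in growth media at 37 degrees C, 5% CO2. MIPE set at 11-point and NPC set at 8-point dilutions; viability scored by ATP-based luminescence at 48 hours.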

Inconclusive results are not listed. Active and inactive are the calls of the source. The call rests on the fitted dose curve; in most records, active means well fitted curve in the direction sought with a large enough effect; inconclusive means small, poorly fitted or top-dose-only effect, or another doubt; inactive means no such curve, though single readings can be large; an effect the other way counts as inactive or inconclusive. Peptide text beside a SMILES is read from it.

Regarding `CC(C)[N+]1(C)[C@@H]2CC[C@H]1CC(OC(=O)C(CO)c1ccccc1)C2` (some centres undefined), in assay [1], the Potency result was “inactive”.

`O=C(O)c1cccc(-c2noc(-c3ccccc3F)n2)c1`: the Potency entry in assay [1] and in assay [2] was “inactive” in each case.

With `CNC[C@@H](O)[C@@H](O)[C@H](O)[C@H](O)CO`, the Potency entry in assay [1], in assay [2] and in assay [3] was “inactive” throughout.

For the molecule `CN(C)CCCC1(c2ccc(F)cc2)OCc2cc(C#N)ccc21` (centres undefined), the Potency result in assay [1] was “inactive”.

Take `CN(C)C(=O)[C@H](O)[C@H](Cc1ccccc1)NC(=O)c1cc2cc(Cl)ccc2[nH]1`: the Potency result in assay [1] is “inactive”.

Turning to `COc1cc(Nc2c(C#N)cnc3cc(OCCCN4CCN(C)CC4)c(OC)cc23)c(Cl)cc1Cl`, in assay [1], the Potency result is “inactive”.

For `O=C(NOCC1CC1)c1ccc(F)c(F)c1Nc1ccc(I)cc1Cl`, the Potency result in assay [1] is “inactive”.

With `O=c1c(O)c(-c2cc(O)c(O)c(O)c2)oc2cc(O)cc(O)c12`, the Potency result in assay [1] was “inactive”.

On to `CC(C)c1nc(CN(C)C(=O)N[C@H](C(=O)N[C@@H](Cc2ccccc2)C[C@H](O)[C@H](Cc2ccccc2)NC(=O)OCc2cncs2)C(C)C)cs1`, for which the Potency entry in assay [1] was “inactive”.

As for `Cc1cc(O)c2c(c1)C(=O)c1cc(O)cc(O)c1C2=O`, the Potency entry in assay [1] is “inactive”.

For `COc1ccccc1N1CCN(CCN(C(=O)C2CCCCC2)c2ccccn2)CC1`, the Potency result in assay [1], in assay [2] and in assay [3] was “inactive” in each case.

For `CCCCC(CC)COC(=O)C(C#N)=C(c1ccccc1)c1ccccc1` (centres undefined), the Potency result in assay [1] and in assay [2] was “inactive” in each case.

As to `C[C@@H](c1ncncc1F)[C@](O)(Cn1cncn1)c1ccc(F)cc1F`, in assay [1], the Potency entry was “inactive”.

Take `O=P(O)(O)C(O)(Cn1ccnc1)P(=O)(O)O`: the Potency result in assay [1], in assay [2] and in assay [3] was “inactive” throughout.

Turning to `CCCS(=O)c1ccc2nc(NC(=O)OC)[nH]c2c1` (centres undefined), in assay [1], the Potency entry is “inactive”.

Turning to `CC(C)[C@H](N)C(=O)OCCOCn1cnc2c(=O)[nH]c(N)nc21`, the Potency result in assay [1], in assay [2] and in assay [3] was “inactive” each time.

For the molecule `O=c1c(O)c(-c2ccc(O)cc2O)oc2cc(O)cc(O)c12`, the Potency entry in assay [1] and in assay [2] was “inactive” throughout.

Consider `CC(=O)N1CCN(c2ccc(OC[C@H]3CO[C@](Cn4ccnc4)(c4ccc(Cl)cc4Cl)O3)cc2)CC1`, for which, in assay [1], the Potency entry is “inactive”.

In the case of `CCCCN(CCCC)CCC(O)c1cc2c(Cl)cc(Cl)cc2c2cc(C(F)(F)F)ccc12` (centres undefined), the Potency result in assay [1], in assay [2] and in assay [3] was “inactive” throughout.

In the case of `Cc1cccc(C#Cc2ccccc2)n1`, in assay [1], the Potency entry was “inactive”.

For `O=C1NC(=O)C(c2ccccc2[N+](=O)[O-])=C1Nc1ccc(O)c(Cl)c1`, the Potency result in assay [1], in assay [2] and in assay [3] was “inactive” throughout.

Consider `Oc1ccc2ccccc2c1SSc1c(O)ccc2ccccc12`, for which the Potency in assay [1] is 23.5 µM (active).

In the case of `O=C1c2ccccc2-c2n[nH]c3cccc1c23`, in assay [1], the Potency result is “inactive”.

As to `NC(=NCc1ccccc1)NC(=O)c1nc(Cl)c(N)nc1N`, the Potency entry in assay [1] is “inactive”.

On to `N[C@@H](Cc1cc(I)c(Oc2cc(I)c(O)c(I)c2)c(I)c1)C(=O)O`, for which the Potency result in assay [1], in assay [2] and in assay [3] was “inactive” in each case.

As for `CC(C)c1ccc2c(c1)c(SC(C)(C)C)c(CC(C)(C)C(=O)O)n2Cc1ccc(Cl)cc1`, in assay [1], the Potency entry was “inactive”.

On to `Cc1cccc(C)c1OCC(=O)N[C@@H](Cc1ccccc1)[C@@H](O)C[C@H](Cc1ccccc1)NC(=O)[C@H](C(C)C)N1CCCNC1=O`, for which the Potency result in assay [1] and in assay [2] was “inactive” each time.

Turning to `O=c1cc(N2CCOCC2)oc2c(-c3ccccc3)cccc12`, the Potency entry in assay [1] is “inactive”.

With `CC(C)(S)[C@@H](N)C(=O)O`, the Potency entry in assay [1], in assay [2] and in assay [3] was “inactive” each time.

Regarding `CCC(C)(Oc1ccc(C2(c3ccc(OC(C)(CC)C(=O)O)cc3)CCCCC2)cc1)C(=O)O` (centres undefined), the Potency result in assay [1], in assay [2] and in assay [3] was “inactive” in each case.

Take `CN(C)CCc1c[nH]c2ccc(Cn3cncn3)cc12`: the Potency entry in assay [1], in assay [2] and in assay [3] was “inactive” throughout.

Turning to `COC(=O)[C@H](Cc1ccccc1)NC(=O)[C@@H](N)CC(=O)O` (H-Asp-Phe-OMe), the Potency result in assay [1], in assay [2] and in assay [3] was “inactive” each time.

As to `O=c1ccc2ccc(O)c(O)c2o1`, the Potency entry in assay [1] and in assay [2] was “inactive” in each case.

For the molecule `Cc1nccn1CC1CCc2c(c3ccccc3n2C)C1=O` (centres undefined), the Potency entry in assay [1], in assay [2] and in assay [3] was “inactive” throughout.

In the case of `Cc1cc2cc3c(C)cc(=O)oc3c(C)c2o1`, the Potency entry in assay [1] and in assay [2] was “inactive” in each case.

With `Cc1cccc(-c2[nH]ncc2-c2ccc3ncccc3n2)n1`, the Potency result in assay [1] and in assay [2] was “inactive” in each case.

Turning to `CC1=C(C)C(=O)C(C(CCCCCC(=O)O)c2ccccc2)=C(C)C1=O` (centres undefined), the Potency result in assay [1], in assay [2] and in assay [3] was “inactive” throughout.

Consider `COc1cc2nc(N3CCN(C(=O)C4CCCO4)CC3)nc(N)c2cc1OC` (centres undefined), for which the Potency result in assay [1], in assay [2] and in assay [3] was “inactive” throughout.

For `COc1c2occc2cc2ccc(=O)oc12`, the Potency entry in assay [1], in assay [2] and in assay [3] was “inactive” throughout.

For the molecule `CCN(CC)CCOc1ccc(Cc2ccccc2)cc1`, the Potency result in assay [1], in assay [2] and in assay [3] was “inactive” each time.

In the case of `COCCCN1CCC(NC(=O)c2cc(Cl)c(N)c3c2OCC3)CC1`, the Potency entry in assay [1], in assay [2] and in assay [3] was “inactive” each time.

Consider `Cc1cc(=O)oc2cc(O)ccc12`, for which the Potency entry in assay [1], in assay [2] and in assay [3] was “inactive” in each case.

For the molecule `OC(CN1CCN(c2cccc(Cl)c2)CC1)C(c1ccccc1)c1ccccc1` (centres undefined), the Potency entry in assay [1], in assay [2] and in assay [3] was “inactive” throughout.

Regarding `CN(C)[C@@H](CCOc1cccc2ccccc12)c1ccccc1`, the Potency result in assay [1], in assay [2] and in assay [3] was “inactive” each time.

Turning to `Cc1cc2c(s1)Nc1ccccc1N=C2N1CCN(C)CC1`, the Potency result in assay [1], in assay [2] and in assay [3] was “inactive” throughout.

In the case of `O=C(NCCO[N+](=O)[O-])c1cccnc1`, the Potency entry in assay [1], in assay [2] and in assay [3] was “inactive” in each case.

As to `CCOC(=O)C(C)Oc1cccc2c(=O)n(CC(=O)Nc3ccc4c(c3)OCCO4)ccc12` (centres undefined), the Potency entry in assay [1], in assay [2] and in assay [3] was “inactive” in each case.

Take `O=C(O)c1cn(-c2ccc(F)cc2)c2cc(N3CCNCC3)c(F)cc2c1=O`: the Potency entry in assay [1], in assay [2] and in assay [3] was “inactive” in each case.

In the case of `COCCCOc1ccnc(CS(=O)c2nc3ccccc3[nH]2)c1C` (centres undefined), the Potency result in assay [1], in assay [2] and in assay [3] was “inactive” throughout.

In the case of `c1ccc2[nH]c(-c3cscn3)nc2c1`, the Potency result in assay [1], in assay [2] and in assay [3] was “inactive” each time.

On to `O=C(c1ccccc1)c1ccc2n1CCC2C(=O)O` (centres undefined), for which the Potency entry in assay [1], in assay [2] and in assay [3] was “inactive” throughout.

As to `COC(=O)C1=C(C)NC(C)=C(C(=O)OCCCN2CCC(c3ccccc3)(c3ccccc3)CC2)C1c1cccc([N+](=O)[O-])c1` (centres undefined), the Potency result in assay [1], in assay [2] and in assay [3] was “inactive” throughout.

`CC(C)Oc1ccc2c(=O)c(-c3ccccc3)coc2c1`: the Potency entry in assay [1], in assay [2] and in assay [3] was “inactive” in each case.

As for `CC1(C)NC(=O)N(c2ccc([N+](=O)[O-])c(C(F)(F)F)c2)C1=O`, the Potency result in assay [1], in assay [2] and in assay [3] was “inactive” each time.

As for `CC(=O)NC[C@H]1CN(c2ccc(N3CCOCC3)c(F)c2)C(=O)O1`, the Potency result in assay [1], in assay [2] and in assay [3] was “inactive” in each case.
